Experimental data taken from PMC4336329 (PLoS ONE, 2015).
About 14,000 (4.5%) of roughly 310,000 compounds showed an effect of 50% or more. Effects have a minus sign here. The sample holds strong results, similar compounds and a random draw of the others, so the mix is not that of the screen.

biological target: human ether-à-go-go-related gene (hERG) potassium channel (human, UniProt Q12809); assay: primary screen, population patch clamp on CHO cells stably expressing hERG; higher = less effect of the substance
Sequence (Q12809 whole entry, looked up): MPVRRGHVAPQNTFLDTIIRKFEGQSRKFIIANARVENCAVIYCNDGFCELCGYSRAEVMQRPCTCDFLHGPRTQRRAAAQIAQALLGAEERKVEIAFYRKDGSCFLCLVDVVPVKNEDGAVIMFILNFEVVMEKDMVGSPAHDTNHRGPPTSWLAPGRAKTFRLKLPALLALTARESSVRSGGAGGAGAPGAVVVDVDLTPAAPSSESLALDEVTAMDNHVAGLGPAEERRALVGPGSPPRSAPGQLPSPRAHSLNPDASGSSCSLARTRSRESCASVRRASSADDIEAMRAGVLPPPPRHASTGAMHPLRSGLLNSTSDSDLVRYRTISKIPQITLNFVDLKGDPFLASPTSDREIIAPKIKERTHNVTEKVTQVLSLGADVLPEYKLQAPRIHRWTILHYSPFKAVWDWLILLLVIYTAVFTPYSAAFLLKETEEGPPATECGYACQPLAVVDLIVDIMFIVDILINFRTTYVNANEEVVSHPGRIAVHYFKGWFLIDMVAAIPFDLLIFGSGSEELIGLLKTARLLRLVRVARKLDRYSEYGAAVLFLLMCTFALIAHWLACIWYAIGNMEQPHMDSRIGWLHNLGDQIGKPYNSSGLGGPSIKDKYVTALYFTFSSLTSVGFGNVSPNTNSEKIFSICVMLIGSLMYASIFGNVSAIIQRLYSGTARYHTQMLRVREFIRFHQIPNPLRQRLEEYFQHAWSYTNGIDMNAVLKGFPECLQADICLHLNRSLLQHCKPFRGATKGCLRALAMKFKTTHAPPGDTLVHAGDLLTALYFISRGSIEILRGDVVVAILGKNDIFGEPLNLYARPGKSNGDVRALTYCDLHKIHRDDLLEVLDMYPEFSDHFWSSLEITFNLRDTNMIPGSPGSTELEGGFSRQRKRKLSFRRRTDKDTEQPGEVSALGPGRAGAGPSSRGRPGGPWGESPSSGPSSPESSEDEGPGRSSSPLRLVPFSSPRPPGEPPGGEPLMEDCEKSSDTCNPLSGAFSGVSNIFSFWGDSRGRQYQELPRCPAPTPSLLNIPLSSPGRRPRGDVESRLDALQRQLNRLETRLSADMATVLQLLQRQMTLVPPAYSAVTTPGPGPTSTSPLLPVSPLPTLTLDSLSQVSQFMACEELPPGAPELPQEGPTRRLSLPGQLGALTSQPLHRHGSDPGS
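Further: peak tail current of the secondary pulse compared with the same well before compound.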

Row | Structure (SMILES) | hERG current change (%, negative = inhibition) at 10uM
1 | C=CCOC(=O)C1=C[C@@H](c2cn(C(C)=O)c3ccccc23)C[C@@H](OCc2ccc(CO)cc2)O1 | -93.5%
2 | Cc1ccc(C2=NN(CC(=O)NCCN(C)C)C(=O)CC2)cc1 | -44.9%
3 | O=C(O)CCCCCCCCc1cn(CCc2c[nH]c3ccccc23)nn1 | 4.49%
4 | CCc1ccccc1OCCCN1CCCC1.O=C(O)C(=O)O | -17.6%
5 | O=[N+]([O-])c1cccc(-c2ccc(C(=S)N3CCN(c4ccccc4)CC3)o2)c1 | 27.7%
6 | CC(=O)c1cccc(CN2CCN(Cc3ccc(C)cc3)C(CCO)C2)c1 (centres unmarked) | -69%
7 | Cl.O=C1C2C3C=CC(C4CC34)C2C(=O)N1CCCCN1CCN(c2ccc(F)cc2)CC1 (centres unmarked) | -69.3%
8 | Cc1ccc(NC(=O)Nc2ccccc2)c(Br)c1 | -1.55%
9 | CC(=O)c1cc(C(=O)N2CCCC(C(=O)c3ccc(Cl)cc3)C2)cs1 (centres unmarked) | -31.9%
10 | CCN1CCCC(OC(=O)Nc2ccccc2)C1 (centres unmarked) | 2.47%
11 | CSc1cccc(NC(=S)NCCCN2CCN(c3ccc(F)cc3)CC2)c1 | -66.7%
12 | CCc1ccccc1NC(=O)CN1CCN(CC(=O)Nc2ccc(-c3ccccc3)cc2)CC1 | -53.3%
13 | O=C(Nc1cccc(F)c1)N1CC=C(c2ccc(Cl)cc2)CC1 | -13.8%
14 | O=C(CNC(=O)c1ccccc1Br)N/N=C/c1cccs1 | 4.8%
15 | COc1ccc(Br)cc1CN1C(=O)NC2(CCCCCC2)C1=O | 10.4%
16 | CN1CCc2nc(SCC(=O)Nc3ccc(Cl)cc3)c(C#N)cc2C1 | -38.4%
17 | COc1ccc(-c2csc3nc(-c4ccccc4F)oc(=O)c23)cc1OC | -3.61%
18 | Cc1cc(C)c2oc(=O)cc(CN3CCN(Cc4ccccc4)CC3)c2c1 | -33.2%
19 | COc1ccc(NC(=S)NC(NC(=O)CF)C(Cl)(Cl)Cl)cc1[N+](=O)[O-] (centres unmarked) | 15%
20 | CCc1c(C(=O)NNC(=S)NC2CCCCC2)csc1C | 16.3%
21 | Cc1ccc(NC(=O)CC2SC(=NC3CCCCC3)NC2=O)cc1 (centres unmarked) | -9.82%

Row | Structure (SMILES) | hERG current change (%, negative = inhibition) at 10uM
22 | O=C(c1ccco1)N1CCN(C(=O)c2ccccc2OCc2ccc(Cl)cc2)CC1 | -75.9%
23 | COc1cccc(CN2CCN(Cc3cccc4nonc34)CC2CCO)c1 (centres unmarked) | -66.3%
24 | O=C(Nn1cnnc1)c1ccc(Cl)cc1 | 17.7%
25 | O=[N+]([O-])c1ccc(N2CCN(c3ccccc3)CC2)nc1 | 4.96%
26 | CC(C)(C)NS(=O)(=O)c1cc(C(=O)Nc2sccc2C#N)ccc1Cl | 4.98%
27 | Cc1nc(NC(=O)CSc2nnc3ccccn23)c(Cl)cc1Cl | -3.58%
28 | O=C(c1ccc(CN2CCOCC2)cc1)N1CCN(c2ccccc2F)CC1 | -3.33%
29 | CCOC(=O)N1CCN(C(=O)c2cc(COc3cccc(C(C)=O)c3)on2)CC1 | 1.62%
30 | CC1=C(C(=O)OCC2CCCO2)C(c2ccc(Cl)c(Cl)c2)NC(=O)N1 (centres unmarked) | 11.4%
31 | Cc1ccc(-n2[nH]c(C)c(C=Nc3cc(C)ccn3)c2=O)cc1 | -1.12%
32 | Cc1ccc(S(=O)(=O)N2CCN(Cc3ccccc3C(F)(F)F)CC2)cc1 | -5.53%
33 | CCOc1ccc(CNc2ncc(-c3ccccc3)n2C)cc1 | -38.9%
34 | Cc1c(C)c(C)c(S(=O)(=O)NCCc2ccccn2)c(C)c1C | -7.95%
35 | COc1cc([N+](=O)[O-])ccc1NC(=O)COC(=O)CCOc1ccc(C)cc1 | -11.2%
36 | COc1ccc(CN(CC(=O)NCc2ccccc2)C(=O)CCC(=O)Nc2cc(C)ccn2)cc1 | -17.2%
37 | CC(=O)c1ccc(N2CCN(CC(O)COC(c3ccccc3)c3ccccc3)CC2)cc1 (centres unmarked) | -66.5%
38 | O=C1O/C(=C/c2ccccc2)c2ccccc21 | -3.12%
39 | O=C(NC(=S)Nc1ccccc1N1CCCCC1)c1cccs1 | 6.21%
40 | CC1CCN(c2ccc(C(=O)O)cc2)CC1 | 2.86%
41 | O=C(NCC1CCN(Cc2ccccc2F)CC1)Nc1ccccc1F | -22.5%
42 | Cn1c(=O)c2c(SCc3ccccn3)nc(CC(C)(C)C)nc2n(C)c1=O | -79.4%

Row | Structure (SMILES) | hERG current change (%, negative = inhibition) at 10uM
43 | NC(=O)CCCn1c(C(=O)c2ccc(Cl)cc2)c2ccc([N+](=O)[O-])cc2[n+]1[O-] | -74.1%
44 | O=C(N/N=C/c1ccco1)c1ccc(OCc2ccccc2)cc1 | 10.9%
45 | COCCNC(=O)c1nn2cccnc2c1Cl | -11.3%
46 | COc1cccc(-c2nc(CS(=O)(=O)CC(=O)N3CCN(C)CC3)c(C)o2)c1 | 8.02%
47 | C=C(C)CCC(C)N1CCC(n2nccc2NC(=O)CCCc2ccccc2)CC1 (centres unmarked) | -74.2%
48 | CC/C(=N\NC(=O)c1ccc(-c2ccccc2)cc1)C12CC3CC(CC(C3)C1)C2 | 0.121%
49 | Cc1cccc(NC(=O)CN2C(=O)/C(=C3\SC(=S)N(CC4CCCO4)C3=O)c3ccccc32)c1 (centres unmarked) | 12.9%
50 | COc1ccccc1C(=O)Nc1cc(C)ccc1NC(=O)c1ccco1 | -44.4%
51 | Cc1ccc(CSCCNC(=O)CN(c2ccccc2)S(C)(=O)=O)cc1 | 1.75%
52 | OCC1(Cc2ccc(Cl)cc2)CCN(Cc2ccc(Oc3ncccn3)cc2)CC1 | -74.1%
53 | COc1cccc(CNCc2ccccn2)c1OC | 5.32%
54 | COc1cccc(CN2CCN(C(=O)c3cc(-c4ccncc4)nc4ccc(C)cc34)CC2)c1 | -71%
55 | CCNc1ccc(C(=O)OCC)cc1NC(=O)c1cc(S(=O)(=O)N2CCOCC2)ccc1C | -10.9%
56 | COCCNC(=O)/C(C#N)=C/c1ccc(N2CCOCC2)o1 | 9.87%
57 | CCOC(=O)c1cnn(-c2ccccc2)c1-n1cccc1 | -8.27%
58 | COc1ccc(C(=O)CSc2nnc(CN3CCCC3)n2-c2ccc(F)cc2)c(OC)c1 | -23%
59 | Cc1sc2nc(C(C)C)nc(SCC(=O)N3CCOCC3)c2c1C | -0.958%
60 | CC1CCc2cc(F)ccc2N1C(=O)C1(C)CC1(Cl)Cl (centres unmarked) | 4.51%
61 | O=C(CNC(=S)N(CCCN1CCOCC1)Cc1cccs1)NCc1ccccc1Cl | -54.2%
62 | COC(=O)C(C)n1cnc2c(nnn2Cc2ccc(Cl)cc2)c1=O (centres unmarked) | -16.4%
63 | COc1ccc(-c2nnc(NC(=O)c3ccc(S(=O)(=O)N(C)CC4CCCO4)cc3)o2)c(OC)c1 (centres unmarked) | 10.3%

Row | Structure (SMILES) | hERG current change (%, negative = inhibition) at 10uM
64 | CCOC(=O)c1ccc(NC(=O)Cn2c(=O)oc3ccccc32)cc1 | 10.9%
65 | Cc1nnc2ccc(-c3cccc(NS(=O)(=O)c4cc(F)ccc4F)c3)nn12 | -0.0273%
66 | Cc1c(N)cccc1-n1cccc1 | 16.2%
67 | CC(NCc1cc(Br)ccc1OCC(=O)NCc1ccccc1)c1ccccc1.Cl (centres unmarked) | -59.6%
68 | COc1ccc(-c2cc(C)no2)cc1S(=O)(=O)N1CCN(c2ccc([N+](=O)[O-])cc2)CC1 | -76.2%
69 | COc1ccc2oc(C(=O)N(C)CCOc3ccccc3)c(C)c2c1 | -28.9%
70 | O=C1COc2ccc(NC(=O)c3ccccc3C(=O)O)cc2N1 | 21.6%
71 | O=C(COc1ccc(Br)cc1)Nc1ccc([N+](=O)[O-])cn1 | -19.7%
72 | Cc1ccc(NC(=O)/C(=C/c2cccc([N+](=O)[O-])c2)NC(=O)C2CCCCC2)c(C)c1 | -18.7%
73 | CN1CCN(c2nc3c(c(=O)[nH]c(=O)n3C)n2Cc2ccccc2)CC1 | -25.4%
74 | O=C(c1cccs1)N1CCN(c2nnc(-c3ccccc3)c3ccccc23)CC1 | -76.5%
75 | COc1ccc(C2/C=C\CN(C(=O)c3ccccc3)[C@H](Cc3ccccc3)C(=O)N2Cc2ccc(F)cc2)cc1 (some centres unmarked) | 17%
76 | CN(C)C(=O)N1CCC(C(=O)NCc2ccc3c(c2)OCO3)CC1 | 5.54%
77 | COc1ccc(-n2c(C)c3c(OC)cccc(=O)c3c2C)cc1 | -60.2%
78 | COc1ccccc1Nc1nc(N)nc(CN(C)C2CCCCC2)n1 | -35.8%
79 | CCOC(=O)c1sc(NC(=O)C2C3C=CC(C3)C2C(=O)O)nc1C (centres unmarked) | 16.2%
80 | N#Cc1ccc(CSc2nnc(-c3c[nH]c4ccccc34)n2-c2ccccc2)cc1 | 5.38%
81 | COC(=O)c1ccccc1S(=O)(=O)N1CCC(C(=O)OCC(=O)c2ccccc2OC)CC1 | -16.8%
82 | CNc1nc(-c2ccc(OC)cc2)c(-c2ccc(OC)cc2)s1 | -12.7%
83 | CCOc1cc(N2CCOCC2)c(OCC)cc1NC(=O)c1oc2ccccc2c1C | 18.6%
